This is an account of results in PubChem BioAssay (Tox21).

Assay [1] in a line: qHTS assay to identify small molecule antagonists of the thyroid receptor (TR) signaling pathway - cell viability counter screen (AID 743064). Note: nearly all actives have a fitted effect of over 50% in size. Note: potency is the fitted concentration of half-maximal effect. The method, boiled down: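 GH3.TRE-Luc rat pituitary cells dosed after 4 hr plating, co-stimulated with T3 at 1 nM final, incubated 23.5 h at 37 C. Viability measured in the same wells by CellTiter-Fluor fluorescence after 30 min further at 37 C.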
On the technique in general: qHTS replaces the single test concentration by a dilution series.

Assay [2] in a line: qHTS assay to identify small molecule antagonists of the thyroid receptor (TR) signaling pathway (AID 743065). Note: potency is the fitted concentration of half-maximal effect; nearly all actives have a fitted effect of over 55% in size. The method, boiled down:
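GH3.TRE-Luc rat pituitary cells (two TREs driving luciferase) were dosed with compound, then stimulated with 1 nM T3 (final) for 23.5 h at 37 C. ONE-Glo luminescence was the read-out, with CellTiter-Fluor fluorescence as the cytotoxicity counter-screen.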

Assay [3] is described as follows: qHTS assay to identify small molecule antagonists of the estrogen receptor alpha (ER-alpha) signaling pathway - cell viability counter screen (AID 743074; calls by dose curve;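 note: HEK293 cells carrying ER-alpha-UAS-bla reporter stimulated with 17beta-estradiol; nearly all actives have a fitted effect of over 45% in size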; note: potency is the fitted concentration of half-maximal effect).
Assay [4] addresses Estrogen receptor (Homo sapiens) (UniProt P03372). As to the kind of experiment: qHTS assay to identify small molecule agonists of the estrogen receptor alpha (ER-alpha) signaling pathway (AID 743075; calls by dose curve;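 note: HEK293 GripTite cells with ER-alpha and UAS-driven beta-lactamase reporter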; note: potency is the fitted concentration of half-maximal effect).
A further assay concerns the target Aromatase (Homo sapiens) (UniProt P11511). As to the kind of experiment: qHTS assay to identify aromatase inhibitors (AID 743083). Note: nearly all actives have a fitted effect of over 55% in size. Note: potency is the fitted concentration of half-maximal effect.
Assay [5] is described as follows: qHTS assay to identify aromatase inhibitors - cell viability counter screen (AID 743084).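 Note: cells stimulated with testosterone during compound exposure; nearly all actives have a fitted effect of over 55% in size.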 Note: potency is the fitted concentration of half-maximal effect.
In assay [6] the target is Aryl hydrocarbon receptor (Homo sapiens) (UniProt P35869). As to the kind of experiment: qHTS assay to identify small molecule that activate the aryl hydrocarbon receptor (AhR) signaling pathway (AID 743085).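 For activation: HG2L7.5c1 human HepG2 liver cells with stably integrated DRE-driven firefly reporter.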 Note: nearly all actives have a fitted effect of over 15% in size. Note: potency is the fitted concentration of half-maximal effect. The essentials:
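HepG2 cells stably carrying a 20-DRE firefly luciferase reporter (HG2L7.5c1) treated with compound for 24 hr at 37C. Luciferase read by ONE-Glo luminescence, with CellTiter-Fluor viability read first.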

The nature of assay [7]: qHTS assay to identify small molecule that activate the aryl hydrocarbon receptor (AhR) signaling pathway - cell viability counter screen (AID 743086). Note: nearly all actives have a fitted effect of over 45% in size. Note: potency is the fitted concentration of half-maximal effect. The essentials:
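HepG2-AhR-luc (HG2L7.5c1) cells, 4000/well, treated 24 h at 37 C with compound; viability measured as CellTiter-Fluor fluorescence after 30 min in the same wells as the luciferase read.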

Assay [8] in a line: qHTS assay to identify small molecule antagonists of the peroxisome proliferator-activated receptor gamma (PPARg) signaling pathway - cell viability counter screen (AID 743194). Note: nearly all actives have a fitted effect of over 55% in size. Note: potency is the fitted concentration of half-maximal effect. Conditions: Potency: co-treated with 50 nM rosiglitazone unless noted. The essentials:
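Cytotoxicity counter screen in PPARg-bla HEK293H cells, same wells as reporter assay. Compounds plus 50 nM rosiglitazone (final) for 17 h at 37 C, then viability read by CellTiter-Glo luminescence.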

A short description of assay [9]: qHTS assay for small molecule agonists of the antioxidant response element (ARE) signaling pathway - cell viability counter screen (AID 743203; calls by dose curve; note: nearly all actives have a fitted effect of over 55% in size; note: potency is the fitted concentration of half-maximal effect). The essentials: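 Compounds in DMSO were pinned onto ARE-bla HepG2 cells plated 5 hrs earlier at 2,000 cells/well. Sixteen hours later at 37C/5% CO2, CellTiter-Glo was added and luminescence measured after 30 min at room temperature.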

In assay [10] the target is Peroxisome proliferator-activated receptor gamma (Homo sapiens) (UniProt P37231). As to the kind of experiment: qHTS assay to identify small molecule agonists of the peroxisome proliferator-activated receptor gamma (PPARg) signaling pathway (AID 743094; active = well fitted activation curve with a large enough effect in the signal ratio in the repeat runs, not every such curve was filed as active; inconclusive = weak or mixed curves, or effect the other way; inactive = no such curve, though single readings can be large or run the other way; the % refers to the signal ratio; note: potency is the fitted concentration of half-maximal effect). The essentials:
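Following 5 h plating at 37C, PPARg-bla HEK293H cells receive compound or DMSO for 17 h; fluorescence intensity is recorded after LiveBLAzer B/G loading for 1 h at room temperature.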

Assay [11] deals with thyroid hormone receptor (rat, GH3 cells). As to the kind of experiment: qHTS assay to identify small molecule agonists of the thyroid receptor (TR) signaling pathway (AID 743066; calls by dose curve; note: potency is the fitted concentration of half-maximal effect).
Assay [12] can be described thus: qHTS assay to identify small molecule antagonists of the estrogen receptor alpha (ER-alpha) signaling pathway using the BG1 cell line - cell viability counter screen (AID 743081).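 Note: compound given together with 17beta-estradiol as the ER stimulus; nearly all actives have a fitted effect of over 45% in size.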 Note: potency is the fitted concentration of half-maximal effect.
A short description of assay [13]: qHTS assay for small molecule activators of the heat shock response signaling pathway - cell viability counter screen (AID 743209). Note: nearly all actives have a fitted effect of over 50% in size. Note: potency is the fitted concentration of half-maximal effect. The method, boiled down:
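Counter screen for cytotoxicity in HeLa HSE-bla reporter cells. Treatment was 5 h at 37 C; viability was detected by luminescent ATP assay (CellTiter-Glo) in the same wells as the beta-lactamase read.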

For assay [14], the target named is Estrogen receptor (Homo sapiens) (UniProt P03372). As to the kind of experiment: qHTS assay to identify small molecule antagonists of the estrogen receptor alpha (ER-alpha) signaling pathway (AID 743069; active = well fitted curve in the direction sought with a large enough effect in the signal ratio in the repeat runs, not every such curve was filed as active; inconclusive = weak or mixed curves, or effect the other way; inactive = no such curve, though single readings can be large or run the other way; the % refers to the signal ratio). The essentials: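 Reporter cells (ER-alpha-bla, HEK293 background) are conditioned overnight in stripped-serum medium (2% charcoal-stripped FBS). Compound and 17beta-estradiol exposure runs 18 hr at 37C, 5% CO2.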
Chain of Estrogen receptor (Homo sapiens) (P03372 whole entry, looked up): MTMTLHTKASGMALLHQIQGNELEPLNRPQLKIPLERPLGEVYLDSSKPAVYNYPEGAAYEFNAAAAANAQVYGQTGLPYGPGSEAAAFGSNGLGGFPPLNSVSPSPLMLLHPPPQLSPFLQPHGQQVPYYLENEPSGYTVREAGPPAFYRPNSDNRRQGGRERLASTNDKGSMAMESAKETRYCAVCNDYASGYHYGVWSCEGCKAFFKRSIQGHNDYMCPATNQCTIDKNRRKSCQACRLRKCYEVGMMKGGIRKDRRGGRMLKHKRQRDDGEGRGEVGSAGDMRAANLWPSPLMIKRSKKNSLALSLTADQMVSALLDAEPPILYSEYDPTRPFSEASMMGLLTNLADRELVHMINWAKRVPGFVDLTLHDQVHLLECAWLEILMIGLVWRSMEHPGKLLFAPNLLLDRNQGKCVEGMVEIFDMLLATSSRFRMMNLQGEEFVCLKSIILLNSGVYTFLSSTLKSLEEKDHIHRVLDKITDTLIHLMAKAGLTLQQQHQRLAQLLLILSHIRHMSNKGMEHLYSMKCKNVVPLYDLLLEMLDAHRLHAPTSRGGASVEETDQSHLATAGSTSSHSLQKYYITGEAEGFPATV

The target is the same in assay [15]. As to the kind of experiment: qHTS assay to identify small molecule agonists of the estrogen receptor alpha (ER-alpha) signaling pathway using the BG1 cell line (AID 743079). Note: nearly all actives have a fitted effect of over 20% in size. Conditions: BG1Luc4E2 cells, ERE-luciferase agonist, 22 h; activation: at 70.3 µM (top of the series).
A short description of assay [16]: qHTS assay to identify small molecule antagonists of the estrogen receptor alpha (ER-alpha) signaling pathway using the BG1 cell line (AID 743080; calls by dose curve;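 note: BG1 cells stimulated with 17beta-estradiol alongside compound; nearly all actives have a fitted effect of over 25% in size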). The method, boiled down:
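Quantitative HTS on the Tox21 10K library: BG1 cells with endogenous ER-alpha and ERE-luciferase reporter, 17beta-estradiol stimulation, 21.5 h compound exposure, luminescence endpoint with parallel fluorescence cytotoxicity counter-read.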

Assay [17] is described as follows: qHTS assay for small molecule agonists of the antioxidant response element (ARE) signaling pathway (AID 743202; active = well fitted activation curve with a large enough effect in the signal ratio in the repeat runs, not every such curve was filed as active; inconclusive = weak or mixed curves, or effect the other way; inactive = no such curve, though single readings can be large or run the other way; the % refers to the signal ratio). The essentials: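 Agonist mode reporter screen: HepG2 cells with ARE-controlled beta-lactamase are incubated with test compounds for 16 h at 37 C, and beta-lactamase activity is measured as fluorescence of cleaved B/G FRET substrate.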
The nature of assay [18]: qHTS assay for small molecule activators of the heat shock response signaling pathway (AID 743210; active = well fitted activation curve with a large enough effect in the signal ratio in the repeat runs, with a control signal flat, not every such curve was filed as active; inconclusive = weak or mixed curves; the % refers to the signal ratio;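 note: HeLa cells with beta-lactamase reporter driven by heat shock elements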). The essentials: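 Quantitative high-throughput format using an engineered HeLa line in which heat shock response elements drive beta-lactamase; after 5 h with compound, cells received a B/G FRET substrate and fluorescence was read.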

Unmarked numbers belong to inactive results. Calls of active or inactive are those of the source. Unless noted, calls come from the whole dose curve; as a rule, active = well fitted curve in the direction sought with a large enough effect in the repeat runs; inconclusive = weak or mixed curves; inactive = no such curve, though single readings can be large; an effect the other way counts as inactive or inconclusive.

Chain of Aromatase (Homo sapiens) (P11511 whole entry, looked up): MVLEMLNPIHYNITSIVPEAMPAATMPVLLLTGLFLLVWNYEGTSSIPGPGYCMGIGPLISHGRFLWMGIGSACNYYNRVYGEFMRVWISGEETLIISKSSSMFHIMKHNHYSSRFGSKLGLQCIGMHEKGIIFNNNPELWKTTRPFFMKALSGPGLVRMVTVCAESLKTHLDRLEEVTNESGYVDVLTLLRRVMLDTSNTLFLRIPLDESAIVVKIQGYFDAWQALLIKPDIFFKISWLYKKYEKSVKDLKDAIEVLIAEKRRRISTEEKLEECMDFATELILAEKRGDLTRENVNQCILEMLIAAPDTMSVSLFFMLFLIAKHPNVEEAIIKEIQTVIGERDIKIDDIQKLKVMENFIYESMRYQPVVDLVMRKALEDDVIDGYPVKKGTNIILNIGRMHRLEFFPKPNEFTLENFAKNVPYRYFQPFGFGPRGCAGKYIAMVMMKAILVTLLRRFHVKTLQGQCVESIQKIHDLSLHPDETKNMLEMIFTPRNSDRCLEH
Chain of Aryl hydrocarbon receptor (Homo sapiens) (P35869 whole entry, looked up): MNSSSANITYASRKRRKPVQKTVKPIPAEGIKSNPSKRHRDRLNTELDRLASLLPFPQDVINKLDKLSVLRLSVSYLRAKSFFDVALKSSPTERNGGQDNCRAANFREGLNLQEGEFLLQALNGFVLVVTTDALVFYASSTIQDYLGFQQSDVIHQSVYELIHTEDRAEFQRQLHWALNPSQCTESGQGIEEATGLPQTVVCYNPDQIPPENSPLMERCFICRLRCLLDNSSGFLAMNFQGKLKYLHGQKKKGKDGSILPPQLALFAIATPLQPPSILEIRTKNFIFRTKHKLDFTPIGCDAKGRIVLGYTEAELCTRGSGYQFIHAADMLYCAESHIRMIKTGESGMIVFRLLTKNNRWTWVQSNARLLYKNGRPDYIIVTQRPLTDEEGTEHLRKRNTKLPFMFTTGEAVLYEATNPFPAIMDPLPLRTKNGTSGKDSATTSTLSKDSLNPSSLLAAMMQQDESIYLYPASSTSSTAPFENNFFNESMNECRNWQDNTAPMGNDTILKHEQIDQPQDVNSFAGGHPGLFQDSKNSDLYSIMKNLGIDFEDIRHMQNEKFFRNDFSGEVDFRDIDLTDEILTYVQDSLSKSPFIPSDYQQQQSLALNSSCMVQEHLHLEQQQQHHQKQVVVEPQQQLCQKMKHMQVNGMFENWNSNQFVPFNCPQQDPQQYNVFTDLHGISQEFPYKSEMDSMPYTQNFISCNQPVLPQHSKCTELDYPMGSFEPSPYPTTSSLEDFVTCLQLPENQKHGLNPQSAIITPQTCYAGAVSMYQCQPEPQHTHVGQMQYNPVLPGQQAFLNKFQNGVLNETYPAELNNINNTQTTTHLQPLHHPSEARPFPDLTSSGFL
Chain of Peroxisome proliferator-activated receptor gamma (Homo sapiens) (P37231 whole entry, looked up): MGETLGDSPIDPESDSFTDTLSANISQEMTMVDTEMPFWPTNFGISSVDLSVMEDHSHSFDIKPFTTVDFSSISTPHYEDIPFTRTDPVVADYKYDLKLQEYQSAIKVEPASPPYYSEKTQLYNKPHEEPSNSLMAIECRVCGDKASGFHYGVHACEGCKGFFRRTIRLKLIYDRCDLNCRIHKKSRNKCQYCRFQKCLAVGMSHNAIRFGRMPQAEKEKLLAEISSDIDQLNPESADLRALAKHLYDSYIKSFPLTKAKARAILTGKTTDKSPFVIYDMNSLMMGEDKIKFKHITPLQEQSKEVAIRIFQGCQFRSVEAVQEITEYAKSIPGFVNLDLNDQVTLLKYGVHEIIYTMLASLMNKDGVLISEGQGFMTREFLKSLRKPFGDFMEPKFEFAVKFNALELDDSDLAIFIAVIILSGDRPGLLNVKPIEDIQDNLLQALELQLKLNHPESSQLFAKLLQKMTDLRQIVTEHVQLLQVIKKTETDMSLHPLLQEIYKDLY

In the case of `CCN1CCC2(CC1)COc1cc3c(cc12)N(C(=O)c1ccc(-c2ccc(-c4nnc(C)o4)cc2C)cc1)CC3`, the Potency in [1] was 14.2 µM (active); in assay [2], 2.52 µM (active); in assay [3], 50.7 µM (active); with Aromatase (Homo sapiens) it was 28.3 µM (active); in [5] it was 39.9 µM (active); in assay [7] it was 28.3 µM (active). Moreover, the Potency was 7.16 µM (active) in [8] and 7.1 µM (active) in assay [9]. Besides, the Potency result in assay [4] and in assay [6] was “inactive” each time.

Regarding `CCC[CH2][Sn]([CH2]CCC)([CH2]CCC)[CH2]CCC`, the Potency in assay [1] is 30.6 µM (active); in assay [2], 19.3 µM (active); in [5], 43.3 µM (active); in assay [10], 54.9 µM (active); in assay [8], 19.5 µM (active); in assay [9] it was 15.4 µM (active). Moreover, the Potency entry (in the assay with Aromatase (Homo sapiens); in assay [6]) was “inactive” in each case.

Regarding `O=c1[nH]c(Cl)c(Cl)cc1Cl`, the Potency result (in [1]; in assay [11]; in assay [3]; in assay [12]; with Aromatase (Homo sapiens); in [5]) was “inactive” in each case. Further, the Potency entry in [10], in assay [8] and in [9] was “inactive” each time.

Turning to `O=[N+]([O-])c1cc(C(F)(F)F)c(Cl)c([N+](=O)[O-])c1Nc1ncc(C(F)(F)F)cc1Cl`, the Potency was 5.45 µM (active) in [1]; 2.17 µM (active) in [2]; 49 µM (active) in [3]; 49 µM [inconclusive] (active) in assay [4]; 68.6 µM (active) in assay [12]; 2.73 µM (active) with Aromatase (Homo sapiens). Further, the Potency was 21.7 µM (active) in assay [5]; 77 µM (active) in assay [6]; 13.7 µM (active) in assay [7]; 7.7 µM (active) in assay [9]; 6.16 µM (active) in [13].

Regarding `[Cl][Hg][c]1ccccc1`, the Potency in assay [1] is 0.243 µM (active); in assay [2] it was 0.0863 µM (active); in assay [3], 12.3 µM (active); in assay [4] it was 4.36 µM [fluorescent] (active); in assay [12], 30.6 µM (active); with Aromatase (Homo sapiens), 1.37 µM (active). Moreover, the Potency in assay [5] is 1.93 µM (active); in assay [7], 5.45 µM (active); in [8], 0.776 µM (active); in assay [9], 1.72 µM (active); in assay [13], 3.09 µM (active). For the same molecule, in assay [6], the Potency entry was “inactive”.

Regarding `O=C(O)CCCCCCNC1c2ccccc2CCc2ccccc21`, the Potency entry in [1], in assay [14], in assay [4], in [15], in assay [16] and in assay [12] was “inactive” each time. Also, the Potency result in assay [5], in assay [7], in [8], in [17], in assay [13] and in assay [18] was “inactive” each time. For the same molecule, the Potency in assay [11] was 23.7 µM (active).

Take `CC(=O)[O-].CC(=O)[O-].[Co+2]`: the Potency entry (in assay [1]; in assay [11]; in assay [3]; in assay [12]; with Aromatase (Homo sapiens); in assay [5]) was “inactive” each time. Further, the Potency result in assay [6], in assay [7], in [8] and in [13] was “inactive” in each case.

`CC1(C)C(C=C(Cl)Cl)C1C(=O)OC(C#N)c1ccc(F)c(Oc2ccccc2)c1` (stereo not given): the Potency result in assay [1], in [11], in [14], in assay [3], in [4] and in assay [15] was “inactive” in each case. Besides, the Potency entry in [16], in assay [12], in [5], in [6], in assay [7] and in assay [8] was “inactive” in each case. Further, the Potency entry in [17] and in [13] was “inactive” throughout.

Turning to `Clc1ccc(C2(Cn3cncn3)OCCO2)c(Cl)c1`, the Potency result in [1], in assay [14], in [3], in assay [4], in [15] and in [16] was “inactive” throughout. Moreover, the Potency entry (in assay [12]; with Aromatase (Homo sapiens); in assay [5]; in [6]; in assay [7]; in assay [8]) was “inactive” each time. Further, the Potency result in assay [9] is “inactive”.
